In the library only some 3.2% were active in any assay of this set; here they are far more common.
PG9 binder: binders of HIV-1 gp120 antibody PG9, primary screen, biochemical, TR-FRET; inhibition, % at 6.7 µM; HIV-1 gp120 / PG9 antibody interaction; AID 624416, 2012; TR-FRET gp120-PG9 antibody binding; 0.43% of 360,000 active; in the data active means inhibition above about 8.5%
HGIII-sPLA2 inh: human group III sPLA2 inhibitors, primary screen, biochemical, QFRET, BODIPY PC-A2 liposome substrate. QFRET BODIPY PC-A2 liposome hydrolysis, fluorescence. inhibition, % at 12.2 µM. 0.56% of 370,000 active;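 active means inhibition above mean plus 3 SD of compounds lying within the high and low control bounds, cut at about 19% in these data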;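 further: 0% = median of test compound wells and 100% = no enzyme DMSO wells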
Target sequence (Q9NZ20 whole entry, looked up): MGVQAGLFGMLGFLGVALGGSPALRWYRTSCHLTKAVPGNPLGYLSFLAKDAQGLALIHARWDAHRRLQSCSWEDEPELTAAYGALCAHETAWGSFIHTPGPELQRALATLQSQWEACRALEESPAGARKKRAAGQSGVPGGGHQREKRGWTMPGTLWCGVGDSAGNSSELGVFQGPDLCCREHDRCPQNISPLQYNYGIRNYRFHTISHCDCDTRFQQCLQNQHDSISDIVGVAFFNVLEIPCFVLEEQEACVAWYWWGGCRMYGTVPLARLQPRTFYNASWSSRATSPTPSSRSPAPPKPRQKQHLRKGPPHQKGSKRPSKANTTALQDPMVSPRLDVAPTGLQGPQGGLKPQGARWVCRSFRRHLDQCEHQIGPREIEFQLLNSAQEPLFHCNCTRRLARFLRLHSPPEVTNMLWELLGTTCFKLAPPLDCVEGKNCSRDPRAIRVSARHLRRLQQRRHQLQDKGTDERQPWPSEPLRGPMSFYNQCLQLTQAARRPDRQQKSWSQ
rCAG RNA binder: binders of r(CAG) RNA repeats, primary screen, biochemical, fluorescence. r(CAG) RNA repeat, TO-PRO-1 dye displacement fluorescence. 1.3% of 370,000 active. AID 651821, 2012. inhibition, % at 3 µM;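 active means inhibition above the plate cutoff, the mean of all test compounds on that plate plus 3 SD, cut at about 35% in these data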;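 further: 0% = DMSO alone and 100% = 100 µM mitoxantrone as full dye displacement; higher means more dye released from RNA so lower well fluorescence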
MsrA act: bovine MsrA enzyme activators, primary screen, biochemical, absorbance, HTS; Methionine sulfoxide reductase A (Bos taurus); purified bovine MsrA, absorbance read-out; activation, % at 10.6 µM; 0.3% of 360,000 active; AID 602163, 2012; in the data active means activation above about 7.5%;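 further: 0% = vehicle and 100% = reference activator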
MsrA inh: bovine MsrA enzyme inhibitors, primary screen, biochemical, absorbance, HTS. 0.75% of 360,000 active. Methionine sulfoxide reductase A (Bos taurus). inhibition, % at 15.5 µM. purified bovine MsrA, absorbance read-out; in the data active means inhibition above about 4.5%;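 further: 0% = vehicle wells with enzyme and 100% = reference inhibitor wells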
rCAG binder conf: small molecules binding CAG repeat RNA – biochemical, fluorescence, confirmation; shares compounds with rCAG RNA binder; r(CAG) RNA repeat, TO-PRO-1 dye displacement fluorescence; inhibition, % at 3 µM; 70% of 4,300 active;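 active means inhibition above a per-plate cutoff, the mean inhibition of sample wells plus 3 SD, cut at about 35% in these data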;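 further: loss of TO-PRO-1 fluorescence as compound displaces dye from 1x1 AA loop RNA; 0% = DMSO only wells and 100% = 100 µM mitoxantrone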
DNA CAG counter: displacement of TO-PRO-1 from CAG DNA duplex, counter-screen for rCAG RNA repeat binder project, biochemical, fluorescence, TO-PRO-1 dye, d(CAG) DNA oligo; shares compounds with rCAG RNA binder; d(CAG) DNA oligo TO-PRO-1 dye displacement; inhibition, % at 3 µM; 94% of 4,300 active; AID 652068, 2013;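 active means inhibition above its plate's cutoff, the mean test-well inhibition plus 3 SD, cut at about 4.8% in these data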;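 further: 0% = DNA dye mix with DMSO and 100% = 100 µM mitoxantrone; hits displace the dye from DNA and so lower well fluorescence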
* = called active by the depositor; . = no result given.

SMILES | PG9 binder | HGIII-sPLA2 inh | rCAG RNA binder | MsrA act | MsrA inh | rCAG binder conf | DNA CAG counter
CC(C)c1cccc(-c2csc(C(O)c3cccc(Cl)c3)n2)c1 (stereo not given) | -1 | -22 | 2 | 1 | 0 | . | .
O=C(O)c1ccccc1C(=O)N1N=C2/C(=C/c3cccc([N+](=O)[O-])c3)CCCC2C1c1cccc([N+](=O)[O-])c1 (stereo not given) | 0 | -19 | 52* | -4 | 1 | 73* | 30*
CCOC(=O)NN1C(=O)c2ccccc2NC1c1ccc(N(C)C)cc1 (stereo not given) | 0 | -5 | -1 | -4 | 3 | . | .
COc1cccc(CO[C@H]2C=C[C@@H](c3ccccc3)O[C@@H]2CO)c1 | . | 7 | 5 | . | . | . | .
O=C(COC(=O)c1cc(S(=O)(=O)N2CCCC2)ccc1O)Nc1ccc(SC(F)F)cc1 | -2 | -25 | 45* | -1 | 0 | 40* | 11*
CC(=O)c1ccc(Nc2nc3ccccc3nc2NS(=O)(=O)c2cccs2)cc1 | 1 | -10 | 33 | -1 | 1 | . | .
COc1ccc(Cn2cc(CN3[C@@H](CC(C)C)COc4cccc(F)c4S3(=O)=O)nn2)cc1 | . | -3 | 11 | . | . | . | .
CCCCCCCCN1CN2Cc3ccc(C)cc3C2CS1(=O)=O (stereo not given) | . | 6 | 1 | . | . | . | .
Cc1ccc(-c2csc(NC(=O)CSc3nnc4c(n3)[nH]c3ccccc34)n2)cc1 | 0 | -4 | 35* | 1 | 1 | 29 | 18*
CC1CCCCC1N(C(=O)c1cc(C2CC2)on1)C1CCCCC1 (stereo not given) | . | 3 | -1 | . | . | . | .
O=Cc1cn(-c2ccccc2)nc1-c1cccc([N+](=O)[O-])c1 | -2 | 5 | 10 | -4 | 4 | . | .
CCN(C(=O)CSc1cc(-c2ccccc2)c2ccc(OC)cc2n1)C1CCS(=O)(=O)C1 (stereo not given) | 2 | -35 | 12 | -1 | 3 | . | .
COc1cc(C2C(C#N)=C(N)Oc3c2ccc2ccccc32)ccc1OCC(=O)Nc1cccc(C)c1 (stereo not given) | -2 | -46 | 53* | -2 | -1 | 14 | 11*
COC(=O)c1cn(-c2nc3ccccc3s2)nn1 | -2 | -2 | 5 | -2 | 0 | . | .
CCOc1cc(/C=C(\CC(=O)O)c2nc3ccccc3s2)ccc1OCC(=O)Nc1cccc(C(F)(F)F)c1 | -1 | -10 | 67* | 0 | 1 | 53* | 18*
Cc1ccc2[nH]c(O)c(N=NC(=O)c3ccc(NS(=O)(=O)c4cccs4)cc3)c2c1 | 0 | -3 | 11 | -2 | 0 | . | .
COC(=O)C1=C(O)/C(=C\c2ccc(CNC(=O)C(=O)Nc3ccc(C)c(C)c3)o2)N=C1C | -3 | -6 | 56* | -12 | 2 | 24 | 12*
Cc1cc(=O)n(Nc2ccccc2)c(O)c1C#N | 0 | -9 | 23 | -1 | 1 | . | .
CCSc1nc(-c2ccco2)ccc1C#N | 0 | 17 | 56* | -1 | 2 | 11 | 8.6*
O=C(O)CCC(=O)N1N=C(c2ccc(Br)cc2)CC1c1ccc(Br)cc1 (stereo not given) | -2 | -8 | 38* | -2 | -1 | 51* | 14*
CC(=O)c1ccc(NC(=O)CSC2=NS(=O)(=O)c3cc(Cl)ccc3N2)cc1 | 0 | -33 | 61* | -2 | -1 | 44* | 14*
Cn1c(NC(=O)c2ccccc2)nc(Cc2ccccc2)c1-c1ccccc1 | . | 19 | 1 | . | . | . | .
CC1=Nc2ccc(C)cc2/C1=C/c1c(N)n2c(S(=O)(=O)C(C)C)nsc2nc1=O | -2 | -34 | 80* | -3 | 2 | 75* | 37*
Cc1cc(C)c2sc(NNC(=O)c3ccc(S(=O)(=O)N4CCc5ccccc5C4)cc3)nc2c1 | 1 | 45* | 48* | -5 | 2 | 59* | 29*
CCCCCOc1ccc(C2C(C(=O)c3ccc(C)o3)=C(O)C(=O)N2c2cc(C)on2)cc1 (stereo not given) | 6 | -6 | 36* | -1 | 1 | 49* | 15*
SMILES | PG9 binder | HGIII-sPLA2 inh | rCAG RNA binder | MsrA act | MsrA inh | rCAG binder conf | DNA CAG counter
C=CCOc1ccc(Br)cc1/C=C1\NC(=S)N(C(C)=O)C1=O | 2 | -42 | 66* | -9 | 1 | 49* | 15*
CCCc1nc2nc(C)c(NS(=O)(=O)c3ccc(C4CCCCC4)cc3)c(=O)n2[nH]1 | 0 | -12 | 59* | 1 | -1 | 62* | 16*
O=S(=O)(Nc1nc2ccccc2nc1Cl)c1ccccc1 | 6 | -14 | 7 | -4 | 1 | . | .
CCCn1nc([N+](=O)[O-])c(C(C#N)c2nc3ccccc3s2)c(Cl)c1=O (stereo not given) | -3 | -16 | 88* | -7 | 4 | 83* | 46*
CN(C)Cc1csc(Nc2ccc(C(F)(F)F)cn2)n1 | 0 | -11 | -1 | 1 | 0 | . | .
COc1ccc(NC(=O)Nc2nc3ccccc3s2)cc1 | -1 | -12 | 48* | -5 | 0 | 15 | 18*
COc1ccc2c(c1)CNC2CS(=O)(=O)NCCc1ccccc1 (stereo not given) | . | 0 | 10 | . | . | . | .
CC(C)c1cc(C(=O)O)c2ccccc2n1 | 3 | 6 | 40* | 0 | 0 | -1 | -1
Cc1cc(=O)oc(C)c1C(=O)NNC(=O)C1(C)CC1Br (stereo not given) | -3 | 0 | 1 | -13 | 0 | . | .
Cc1ccc(S(=O)(=O)Nc2ccc3cn[nH]c3c2)cc1 | 1 | -21 | 47* | -3 | 1 | 3 | 1
O=C(N/N=C/c1cc([N+](=O)[O-])cc([N+](=O)[O-])c1O)C(O)(c1ccccc1)c1ccccc1 | 0 | 10 | 68* | -1 | 1 | 71* | 30*
Cc1cccn2c(=O)c3cc(C#N)c(=NC(=O)c4ccco4)n(Cc4ccco4)c3nc12 | 1 | 6 | 11 | -6 | -1 | . | .
CCOC(=O)N1CCN(C2=C(NS(=O)(=O)c3ccc(NC(C)=O)cc3)C(=O)c3ccccc3C2=O)CC1 | -8 | 2 | 1 | -4 | 0 | . | .
CCc1ccc([C@@H]2CC=C(C(=O)O)[C@H](c3ccccc3F)N2S(=O)(=O)c2ccc(C)cc2)cc1 | 2 | -32 | 69* | -8 | 0 | 73* | 35*
